Bioassay records: PubChem, National Center for Advancing Translational Sciences (NCATS)
IL1B secr inh = inflammasome signaling inhibition, IL-1 beta readout. THP-1 LPS/ATP IL-1B secretion, AlphaLISA, 16 h; hits give low values. activity change, % at 57.5 µM. hit rate 4.7% among 360,000. AID 743279; in the data active means activity change below about -50%; inconclusive means mostly about -30% to -49%
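THP-1 cells pretreated 1 hr with compounds (up to 57.5 uM final), then stimulated with LPS (250 ng/mL final) plus ATP (1.25 mM final); secreted IL-1B measured by AlphaLISA after 16 hr, decreased signal indicating inhibition.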
HT1080 IDH1KD tx = kills HT-1080 cells with IDH1 knockdown; HT-1080 IDH1 knockdown viability, ATP luminescence, 48 h; Potency, µM (highest dose often 46.1 µM), actives largely listed as cytotoxic; hit rate 2% among 360,000; AID 686971
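CellTiter-Glo luminescence after 48 h compound exposure at 37 degrees C of IDH1-knockdown HT-1080 cells in 5% FBS RPMI. %Activity scaled between DMSO wells and cell-free media wells, with curves fitted and assigned curve classes.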
DT40 TDP1 no CPT = qHTS for Inhibitors of human tyrosyl-DNA phosphodiesterase 1 (TDP1): qHTS in cells in absence of CPT. DT40 Tdp1-/- hTDP1 cells, no CPT, ATP luminescence, 48 h. Potency, µM (top dose mostly 46.2 µM), usual class: inhibitors. hit rate 15% among 420,000; further: nearly all actives have a fitted effect of over 55% in size
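Camptothecin absent (DMSO only). Human TDP1-complemented DT40 knockout cells, 400 cells/well, 37 °C for minimum 48 hr; ATP measured via CellTiter-Glo, 30 min dark incubation, luminescence.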
TDP1 cell CPT = growth inhibition of DT40 Tdp1-/-;hTDP1 cells with camptothecin (screen for TDP1 inhibitors); chicken DT40 Tdp1-/-;hTDP1 cells + 20 nM CPT, ATP luminescence, 48 h; Potency, µM (doses to about 46.2 µM), actives largely listed as inhibitors; hit rate 12% among 420,000; AID 686979; further: nearly all actives have a fitted effect of over 55% in size
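Cell growth measured by CellTiter-Glo luminescence after a minimum 48 h, 37 C compound exposure with 20 nM CPT in Tdp1-knockout DT40 cells stably expressing hTDP1, seeded 400/well; qHTS titration format.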
HT1080NT lethal = kills 2HG-producing HT-1080-NT fibrosarcoma cells | Potency, µM (series often up to 46.1 µM), most hits filed as cytotoxic | hit rate 1.6% among 360,000 | HT-1080-NT fibrosarcoma viability, CellTiter-Glo ATP luminescence, 48 h;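 further: NT is the 2HG producing partner of a matched IDH1 knockdown line; nearly all actives have a fitted effect of over 55% in size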
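Read-out is CellTiter-Glo luminescence after 10 minutes at room temperature, following 48 hours' compound treatment of HT-1080-NT cells (750 cells/well, RPMI, 5% FBS, 37 degrees C).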
ALOX12 inh = blocks human arachidonate 12S-lipoxygenase. AID 1671190. P18054. purified 12hLO, xylenol orange hydroperoxide absorbance. hit rate 1.1% among 580,000. Potency, µM (series often up to 108 µM), most hits filed as inhibitors
Target sequence (P18054 whole entry, looked up): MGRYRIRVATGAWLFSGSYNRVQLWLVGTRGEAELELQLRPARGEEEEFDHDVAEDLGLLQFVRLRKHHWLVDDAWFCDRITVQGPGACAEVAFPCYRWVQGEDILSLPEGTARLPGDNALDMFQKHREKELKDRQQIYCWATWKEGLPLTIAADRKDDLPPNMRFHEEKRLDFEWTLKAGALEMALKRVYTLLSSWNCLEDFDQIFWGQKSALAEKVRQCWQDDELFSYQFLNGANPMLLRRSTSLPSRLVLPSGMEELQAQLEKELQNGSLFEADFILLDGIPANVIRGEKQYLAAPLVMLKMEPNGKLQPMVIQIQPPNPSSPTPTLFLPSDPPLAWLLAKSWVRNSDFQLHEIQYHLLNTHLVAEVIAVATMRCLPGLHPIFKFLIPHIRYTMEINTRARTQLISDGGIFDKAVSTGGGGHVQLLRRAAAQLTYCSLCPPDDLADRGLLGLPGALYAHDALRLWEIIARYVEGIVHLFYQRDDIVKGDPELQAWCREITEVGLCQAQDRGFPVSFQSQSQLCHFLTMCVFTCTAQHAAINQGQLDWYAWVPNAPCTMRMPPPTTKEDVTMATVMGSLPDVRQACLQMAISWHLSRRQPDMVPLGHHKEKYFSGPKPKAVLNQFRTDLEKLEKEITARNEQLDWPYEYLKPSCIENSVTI
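Purified human 12hLO (150 nM final) in 25 mM Hepes, 0.01% Triton X-100, pH 7.0 was preincubated 15 min at room temperature with compound. Then 40 uM arachidonic acid was added, 30 min. Hydroperoxide was read by Fe-XO absorbance ratio 573/405 nm.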
Numbers stand for hits; n = inactive; u = inconclusive; x = not tested or not shown; [ ] = dose if it differs, or a comment. This excerpt belongs to a sample that is enriched for hits. Unless noted, the call rests on the fitted dose curve; in most records, active means well fitted curve in the direction sought with a large enough effect; inconclusive means small, poorly fitted or top-dose-only effect, or another doubt; inactive means no such curve, though single readings can be large; an effect the other way counts as inactive or inconclusive.

SMILES	IL1B secr inh	HT1080 IDH1KD tx	DT40 TDP1 no CPT	TDP1 cell CPT	HT1080NT lethal	ALOX12 inh
COc1ccc(C(=O)Nc2ccc(N3CCN(C(C)=O)CC3)cc2)cc1[N+](=O)[O-]	x	x	x	x	x	n
O=C(CCC[C@@H]1[C@H]2CCCN3CCC[C@@H](CN1C(=O)c1ccccc1)[C@@H]23)Nc1ccccc1	x	x	x	x	x	n
Cc1ccccc1Nc1ncnc2c1c(-c1ccccc1)cn2-c1ccc(F)cc1	x	x	u	u	x	n
COc1cccc(CCC(=O)NCCC2CCN(C(=O)Nc3ccc(C)c(F)c3)CC2)c1	x	x	x	x	x	n
CCOC(=O)[C@]12CCC=C1N(Cc1ccc(Cl)cc1Cl)C(=O)[C@H](CC(=O)NCc1ccc(C)o1)C2	x	u	18.4µM	u	u	u
CN1C(=O)[C@H]2[C@@H](c3ccc(C(F)(F)F)cc3)N[C@]3(CCCN(Cc4ccc(F)cc4)C3=O)[C@H]2C1=O	n	n	7.3µM	9.2µM	n	u
CC(=O)N1C[C@@H]2CCCN3CCC[C@@H]([C@H]23)[C@H]1CCCC(=O)NCCCN1CCCC1=O	x	x	x	x	x	n
O=C(CCNS(=O)(=O)c1ccc2c(c1)CCN2C(=O)C1CC1)N1CCN(c2cccc(Cl)c2)CC1	x	x	9.2µM	5.8µM	x	n
O=C(CCN1C(=O)C2C3C=CC(C3)C2C1=O)NCCc1ccccc1 (stereo not drawn)	n	n	26µM	u	n	n
CCOC(=O)N1CCc2c(sc3c2C(=O)NC(c2ccc(C(=O)OC)cc2)N3)C1 (stereo not drawn)	x	x	13µM	7.31µM	x	n
Cc1cc(C)nc(NC2=NCC(=O)N2CCc2c[nH]c3ccccc23)n1	n	n	n	n	n	n
COc1cc(-c2c(C#N)c(N)nc3c2CCCC3)ccc1O	n	n	16.4µM	14.6µM	n	n
CSc1ccccc1NC(=O)c1ccccn1	n	n	2.06µM	1.3µM	n	n
Cc1cc(=O)n(CCN2CCOCC2)c(N2CCCC2)n1	x	x	x	x	x	n
CCOC(=O)C1=C[C@@H](c2ccccc2)N(S(=O)(=O)c2ccc(C)cc2)[C@H]1c1ccc(OC)cc1	n	n	u	16.4µM	n	n
O=C(O)CCC(=O)N1CCC2(CC1)CC(c1cccnc1)=NO2	x	x	x	x	x	n[6.33 µM]
CN1CCC(N(C)C(=O)CCC[C@@H]2[C@H]3CCCN4CCC[C@@H](CN2Cc2ccccc2)[C@@H]34)CC1	x	x	x	x	x	n
CCn1c(COc2ccc(C)cc2)nnc1SCC(=O)Nc1cc(OC)ccc1OC	n	n	21µM	u	n	n
Cc1ccc(C2=NC3(CCN(C(=O)c4ccc5[nH]ccc5c4)CC3)ON2)cc1	x	x	x	x	x	n
COC(=O)c1scc(-c2ccccc2)c1S(=O)(=O)Nc1ccc(C)c(Cl)c1	x	x	u	u	x	n
Cc1cccc(OCCCC(=O)NNC(=O)c2ccccn2)c1	n	u	7.3µM	6.5µM	u	n
Cn1c(/C=C/c2ccc(Cl)cc2)c([N+](=O)[O-])c(=O)n(C)c1=O	-100	u	21µM	u	u	n
CCC(CC)NC(=O)c1ccc(N(C)C)cc1	x	x	x	x	x	n
Cc1c(O)ccc(-c2[nH]ncc2-c2nc3ccccc3s2)c1O	u	n	u	u	n	n
CCOC(=O)C(=Cc1cc(=O)c(OC)co1)C(=O)OCC	-97	18µM	0.73µM	1.3µM	12µM	n
SMILES	IL1B secr inh	HT1080 IDH1KD tx	DT40 TDP1 no CPT	TDP1 cell CPT	HT1080NT lethal	ALOX12 inh
O=C(NC(Nc1cc(C(F)(F)F)ccc1Cl)C(=O)c1ccccc1)c1ccccc1 (stereo not drawn)	n	n	20.6µM	u	n	n
COc1ccc(N2CCN(C(=O)c3cccc(Cn4cc(Cl)cn4)c3)CC2)cc1	n	n	23µM	u	n	n
Cc1ccccc1Nc1c(-c2cccnc2)nc2cccc(C)n12	n	n	21µM	u	n	u
CCCn1nc(NC(=O)c2cccs2)c2cc3cc(C)ccc3nc21	n	n	16µM	u	n	u
COc1ccc(C(=S)NC2CCCCC2)cc1	n	n	u	n	n	u
Cc1ccccc1C(=O)N1CCC(N2CCCCCC2=O)CC1	x	x	x	x	x	89.1µM
O=C(Nc1ccc(-c2csc(Nc3cccc(C(F)(F)F)c3)n2)cc1)c1cc([N+](=O)[O-])cc(C(F)(F)F)c1	n	n	16.4µM	14.6µM	n	n
COc1cc(C2CC(=O)Oc3c(C(CCN4CCN(c5ccccc5)CC4)c4ccc(N(C)C)cc4)c(OC)cc(OC)c32)cc(OC)c1OC (stereo not drawn)	n	n	u	u	n	n
CCN(CC)Cc1ccc(NC(=O)c2sc3cc(Cl)ccc3c2Cl)cc1	x	23.1µM	16.4µM	u	7.31µM	u
O=C(c1cccc(O)c1)N1CC=C(c2cnc3cnc(-c4ccccc4)cn23)CC1	x	x	x	x	x	n
Cc1ccc2c(ccn2CCC(=O)Nc2nnc(C3CC3)s2)c1	x	x	x	x	x	n
CCCC(=O)Nc1oc2c(C)cccc2c(=O)c1-c1ccccc1	x	x	x	x	x	n
CCc1ccc2ncc3c(-c4ccccc4)nn(-c4ccccc4)c3c2c1	x	x	13µM	u	x	n
O=C(c1ccc(Cl)cc1)c1c[nH]c(C(=O)NNc2ccccc2)c1	n	5.2µM	n	n	u	u
Cc1ccc(C(NC(=O)C(C)C)c2cccnc2)cc1C (stereo not drawn)	x	x	x	x	x	n
CCCCNC(=O)c1ccccc1N	x	x	x	x	x	n
COc1cc(OC)c2ccc(=O)oc2c1C(CCN1CCN(c2ccccc2)CC1)c1ccc(N(C)C)cc1 (stereo not drawn)	n	n	u	15µM	n	n
CC(C)(C)c1cc(C(=O)NNc2cccc(Cl)c2)n(Cc2ccccc2)n1	-68	18µM	u	u	21µM	n
COc1cc(CN(C(=O)c2ccc(OC(C)C)cc2)c2ccccn2)cc(OC)c1OC	x	x	4.1µM	2.3µM	x	n
Cc1cnc(C(=O)N(C)Cc2ccc(Br)o2)cn1	x	x	x	x	x	n
COc1ccc(Br)cc1C(=O)Nc1ccccc1N1CCCC1	n	n	u	u	u	u
COc1cccc(NC(=O)C(NC2CCCC2)c2ccccc2)c1 (stereo not drawn)	n	n	u	u	n	n
O=C(NNC(=S)NCc1cccs1)c1c[nH]c2ccccc12	x	x	x	x	x	n
Cc1c(C(=O)OCC(C)C)[nH]c2c1C(=O)CC(c1cccs1)C2 (stereo not drawn)	n	1.3µM	3.7µM	2.9µM	1.6µM	n
Cc1cc(C(F)(F)F)nc2ccccc12	x	x	x	x	x	n
CCCCOc1ccc(C(=O)Nc2ccccc2C(C)(C)C)cc1OCC	x	x	x	x	x	n
CC(C)(C)c1ncc(NC(=O)c2cc[n+]([O-])cc2)cn1	x	x	x	x	x	n
COc1ccc(C2C(O)C(c3c[nH]c4ccccc34)=NN2C(=O)CCl)cc1 (stereo not drawn)	-99.4	0.651µM	0.581µM	0.326µM	0.461µM	u
CCOC(=O)C1=C(C)NC(=O)NC1c1c(OC)ccc2ccccc12 (stereo not drawn)	n	n	n	n	n	n
